Measurements as given in PubChem BioAssay.
Where “and” joins values, the source holds several entries; their conditions need not be identical. Identical values can stand only once. Calls of active or inactive are those of the source.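 Rule for the calls, unless noted: active = compounds lowering colon cancer cell viability after pretreatment blocking the GSK3B kinase; inactive = the rest.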

Columns and labels:
[1] = stimulators of nuclear beta-catenin in C2C12, primary screen, imaging, WNT3A-conditioned medium, mouse C2C12, NPC library (AID 1117326; in the data active = nuclear beta-catenin stimulation mostly above about 4.2%, no sharp cut-off; inactive = mostly below about 10%); details: stronger effect = higher value
[2] = growth inhibition of GSK3B-pretreated HCT116 cells – cell-based, CellTiter-Glo, 0.2 to 20 µM (AID 1117336); details: HCT116 viability after GSK3B inhibitor, at 20 µM, stronger effect = higher value
[3] = HCT116 colon cancer cell growth inhibition, primary screen, CellTiter-Glo luminescence, NPC library (AID 1117342;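 active = compounds that lower survival of HCT116 colon cancer cells in the luminescence readout, no numeric limit stated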); details: at 20 µM (top of the series)
[4] = CellTiter-Glo luminescent readout of SW480 viability loss, NPC library primary (AID 1117343;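 active = compounds that lower viability of the colon cancer cells in the luminescence readout, with no numeric limit stated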); details: CellTiter-Glo luminescence; at 20 µM (top of the series) unless noted
[5] = decreased DLD-1 cellular survival, CellTiter-Glo luminescent readout, NPC compound collection, primary HTS (AID 1117346;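 active = compounds that lower survival of DLD-1 colon cancer cells in the luminescence readout, no cutoff given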); details: DLD-1 viability, CellTiter-Glo luminescence; at 20 µM (top of the series)
[6] = hESC survival regulators, cell-based (AID 493140; call rule not given here;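 note: cells exposed to compounds for four days before counting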); details: human embryonic stem cell survival screen; stronger effect = higher value
[7] = stimulators of insulin release from INS-1E, primary screen, cell-based, 5 mM glucose, NPC library (AID 1117329;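 active = compound raises insulin release from rat beta cells at 5 mM glucose, no numeric limit stated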); details: rat INS-1E insulin secretion, at 10 µM, stronger effect = higher value
[8] = inhibition of endothelial tube formation, primary screen, imaging, VEGF stimulated, CD31 staining, tube area, NPC library (AID 1117340;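 active = compound that reduces growth-factor-driven endothelial tube area in a mixed cell culture, no cutoff stated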); details: VEGF-stimulated ADSC/ECFC co-culture, at 10 µM, stronger effect = higher value
[9] = glucagon-like peptide 1 release enhancers, primary assay, NCI-H716 cell line, NPC library (AID 1117341;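 active = compound raises GLP1 secretion from the human gut endocrine cells, with no numeric limit stated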); details: NCI-H716 cells, at 10 µM, stronger effect = higher value
[10] = target: 6-phosphogluconate dehydrogenase, decarboxylating (Homo sapiens) (UniProt P52209); assay: 6PGD enzyme inhibitors, primary screen, biochemical, human, recombinant enzyme, NADPH absorbance (AID 1159550;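 active = at least 20% inhibition of 6-phosphogluconate dehydrogenase activity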); details: recombinant 6PGD, NADPH absorbance 341 nm; at 10 µM; stronger effect = higher value
[11] = differential killing of epithelial or mesenchymal cells, primary screen, imaging, PC-3E GFP, TEM4-18 mCherry, co-culture (AID 1345086;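 active = compounds killing one labelled cell type while sparing the other, by normalised counts and ratio limits, not self-fluorescent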;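 for all read-outs here: cells exposed to compound for 72 h before imaging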;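 for red/green cell ratio (normalised): normalised mesenchymal count divided by normalised epithelial count so high means epithelial killing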); details: imaging cell counts, at 1 µM; for red/green cell ratio (normalised): actives lie on both sides, counts scaled to control wells, 1 = unselective
[12] = survival rescue of mitochondrial mutant cells in low glucose, primary screen, MELAS cybrids, Rieske KO mouse fibroblasts, CellTiter-Glo (AID 1508586;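 active = mean z-score across replicates of 1.96 or higher in either the MELAS or the Rieske mutant cell line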;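 note: z relative to plate mean and SD of compound and empty wells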)
[13] = target: NAD(+) hydrolase SARM1 (Homo sapiens) (UniProt Q6SZW1); assay: SARM1 TIR NADase inhibitors, cell lysate, NAD-Glo luminescence (AID 1508614;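 active = compound whose remaining NAD level is above about 45 nM, limit read from the data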;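 note: higher remaining NAD means stronger inhibition of SARM1 NADase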); details: SAM-TIR HEK293T lysate NADase, at 1 µM, stronger effect = higher value
[14] = target: Mitogen-activated protein kinase 7 (Homo sapiens) (UniProt Q13164); assay: ERK5 transactivation activators in reporter cells, primary screen, cell-based, HTS (AID 1508626;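 active = luciferase signal above three times the same-plate solvent-only control wells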;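 note: luciferase driven by Gal4-ERK5 fusion binding five Gal4 sites before minimal TATA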); details: HeLa Gal4-ERK5 transactivation, 18 h, at 5 µM, stronger effect = higher value
[15] = viability rescue of complex I mutant cybrids, primary screen, cell-based, galactose medium, ATP luminescence (AID 1645843;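 active = z-score of at least 1.8 in each of two replicates, scored against plate mean and spread of sample wells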;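 note: positive z means more ATP and so rescue of galactose-driven cybrid death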); details: complex I mutant cybrid cells, 72 h, stronger effect = higher value
[16] = sensitizers of A549 cells to miR-34 induction, primary screen, imaging, A549 dox-inducible miR-34, nuclei and caspase counts (AID 1347080;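 active = compounds whose cell count with miR-34 switched on is under 0.7 times the count with it off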); details: A549 miR-34 inducible, Hoechst nuclei count, 48 h
[17] = measured here: epithelial PC-3E GFP cell survival
[18] = measured here: mesenchymal TEM4-18 mCherry cell survival
[19] = MELAS cybrid survival, CellTiter-Glo 48 h, stronger effect = higher value
[20] = Rieske KO mouse fibroblast survival, CellTiter-Glo 72 h

Chain of Mitogen-activated protein kinase 7 (Homo sapiens) (Q13164 whole entry, looked up, the tested form may be a part): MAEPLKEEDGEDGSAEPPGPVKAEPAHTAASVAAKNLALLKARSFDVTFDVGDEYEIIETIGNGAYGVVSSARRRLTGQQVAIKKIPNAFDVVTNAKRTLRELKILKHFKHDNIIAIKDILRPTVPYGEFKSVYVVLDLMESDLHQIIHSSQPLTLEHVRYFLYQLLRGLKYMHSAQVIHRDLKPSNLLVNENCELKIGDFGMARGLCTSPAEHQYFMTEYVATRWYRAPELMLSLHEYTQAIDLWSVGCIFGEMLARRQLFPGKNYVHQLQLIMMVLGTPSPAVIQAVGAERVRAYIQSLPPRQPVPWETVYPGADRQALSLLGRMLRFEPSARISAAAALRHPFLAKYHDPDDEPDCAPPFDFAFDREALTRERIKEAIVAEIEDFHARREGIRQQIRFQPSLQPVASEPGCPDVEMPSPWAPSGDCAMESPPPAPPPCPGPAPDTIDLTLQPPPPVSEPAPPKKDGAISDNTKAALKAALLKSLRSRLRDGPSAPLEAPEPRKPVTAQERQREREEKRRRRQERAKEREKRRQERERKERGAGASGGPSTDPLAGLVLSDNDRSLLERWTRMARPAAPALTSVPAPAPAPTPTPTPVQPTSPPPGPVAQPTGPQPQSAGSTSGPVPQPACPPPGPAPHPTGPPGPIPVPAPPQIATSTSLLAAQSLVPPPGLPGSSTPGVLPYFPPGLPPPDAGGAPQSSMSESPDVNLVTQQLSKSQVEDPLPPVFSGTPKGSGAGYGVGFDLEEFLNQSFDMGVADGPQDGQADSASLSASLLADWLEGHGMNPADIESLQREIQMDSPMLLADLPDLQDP
Chain of NAD(+) hydrolase SARM1 (Homo sapiens) (Q6SZW1 whole entry, looked up, the tested form may be a part): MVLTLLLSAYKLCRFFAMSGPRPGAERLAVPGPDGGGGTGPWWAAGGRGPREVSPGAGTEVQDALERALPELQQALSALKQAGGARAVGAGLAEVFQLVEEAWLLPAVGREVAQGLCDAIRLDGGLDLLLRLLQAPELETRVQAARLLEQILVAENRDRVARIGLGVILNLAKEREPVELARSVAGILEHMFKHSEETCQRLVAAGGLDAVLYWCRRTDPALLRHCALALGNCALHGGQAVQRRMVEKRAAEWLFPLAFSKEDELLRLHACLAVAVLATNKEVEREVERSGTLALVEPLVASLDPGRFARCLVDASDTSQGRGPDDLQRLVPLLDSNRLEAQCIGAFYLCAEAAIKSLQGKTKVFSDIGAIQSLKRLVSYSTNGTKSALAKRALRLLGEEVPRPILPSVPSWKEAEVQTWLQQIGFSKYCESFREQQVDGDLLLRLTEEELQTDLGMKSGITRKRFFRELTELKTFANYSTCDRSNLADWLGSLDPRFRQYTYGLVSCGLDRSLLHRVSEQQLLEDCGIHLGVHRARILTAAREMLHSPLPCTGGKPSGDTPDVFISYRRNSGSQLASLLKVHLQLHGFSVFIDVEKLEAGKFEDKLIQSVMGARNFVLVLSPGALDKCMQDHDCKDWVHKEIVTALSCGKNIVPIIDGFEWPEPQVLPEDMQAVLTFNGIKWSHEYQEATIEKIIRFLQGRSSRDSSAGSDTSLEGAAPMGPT
Chain of 6-phosphogluconate dehydrogenase, decarboxylating (Homo sapiens) (P52209 whole entry, looked up): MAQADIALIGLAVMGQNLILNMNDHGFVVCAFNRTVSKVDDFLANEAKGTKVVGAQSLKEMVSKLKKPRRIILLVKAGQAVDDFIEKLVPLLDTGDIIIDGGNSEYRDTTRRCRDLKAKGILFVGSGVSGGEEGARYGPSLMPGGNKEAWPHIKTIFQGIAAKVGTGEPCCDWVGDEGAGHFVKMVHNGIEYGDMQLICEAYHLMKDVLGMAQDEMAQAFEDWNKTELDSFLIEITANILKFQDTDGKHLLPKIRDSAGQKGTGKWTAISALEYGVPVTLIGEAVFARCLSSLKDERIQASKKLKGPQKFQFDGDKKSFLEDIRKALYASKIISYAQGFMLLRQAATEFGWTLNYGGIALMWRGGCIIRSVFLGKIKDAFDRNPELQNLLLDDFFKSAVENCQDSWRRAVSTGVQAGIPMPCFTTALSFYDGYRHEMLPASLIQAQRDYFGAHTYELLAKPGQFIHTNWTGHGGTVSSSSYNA

CCO[C@H](Cc1ccc(OCCc2ccc(OS(C)(=O)=O)cc2)cc1)C(=O)O
inactive: nuclear beta-catenin stimulation ([1]; at 10 µM) 1.2% | viability decrease [2] 8.6% | inhibition of viability [3] -7.7% | viability decrease (inhibition) [4] -5.9% | viability decrease (inhibition) [5] -11.3%
7.6%: nuclear beta-catenin stimulation ([1]; stimulation, at 2 µM)

CN(C)C(=O)C(CCN1CCC(O)(c2ccc(Cl)cc2)CC1)(c1ccccc1)c1ccccc1
active: viability decrease [2] 64.9% | inhibition of viability [3] 90.6% | viability decrease (inhibition) [4] 99.6% | viability decrease (inhibition) [5] 88.2%
1.3: normalised cell number [11, 17]
inactive: survival [6] 9 | insulin secretion stimulation [7] 1.9% | tube area decrease [8] 11.7% | GLP1 secretion stimulation [9] 2.9% | inhibition [10] 1.17% | red/green cell ratio (normalised) [11] 1.02 | z-score [12, 19] -0.364 and -0.238 and 0.591 | remaining NAD [13] 10 nM | luciferase signal [14] 40 AU
-1.34 and 0.463 and -0.456: z-score [12, 20]
1.33: normalised cell number [11, 18]

CC(C)CCCC(C)NCCC(C)C (centres undefined)
2.7%: nuclear beta-catenin stimulation ([1]; stimulation, at 2 µM)
inactive: nuclear beta-catenin stimulation ([1]; at 10 µM) -1.6% | viability decrease [2] -5.2% | inhibition of viability [3] -0.4% | viability decrease (inhibition) [4] -8.8% | viability decrease (inhibition) [5] 1.8%

COc1c2occc2cc2ccc(=O)oc12
inactive: survival [6] 5.42 | insulin secretion stimulation [7] 1.9% | viability decrease [2] -33.7% | tube area decrease [8] 3.8% | GLP1 secretion stimulation [9] 2% | inhibition of viability [3] 8.3% | viability decrease (inhibition) [4] 26.9% | viability decrease (inhibition) [5] 8.4% | inhibition [10] 3.81% | red/green cell ratio (normalised) [11] 1.15 | z-score [12, 19] -0.203 | remaining NAD [13] 10 nM | luciferase signal [14] 24 AU | z-score [15] 0.975
-0.0388: z-score [12, 20]
0.84: normalised cell number [11, 17]
0.96: normalised cell number [11, 18]

CC(C)(C)NC(=O)[C@@H]1C[C@@H]2CCCC[C@H]2CN1C[C@@H](O)[C@H](Cc1ccccc1)NC(=O)[C@H](CC(N)=O)NC(=O)c1ccc2ccccc2n1
active: inhibition of viability [3] 74% | viability decrease (inhibition) [4] 92.3% | viability decrease (inhibition) [5] 88.3%
inactive: insulin secretion stimulation [7] 1.9% | viability decrease [2] 45.8% | tube area decrease [8] 29.6% | GLP1 secretion stimulation [9] -3.7%

Oc1ccc(O)cc1
8040 and 8490: cell count ([16]; measured here: total cells without miR-34 induction)
14.4%: nuclear beta-catenin stimulation ([1]; stimulation, at 2 µM)
inactive: nuclear beta-catenin stimulation ([1]; at 10 µM) 10.9% | viability decrease [2] 45.2% | inhibition of viability [3] -47.7% | viability decrease (inhibition) [4] 20.4% | viability decrease (inhibition) [5] -15% | inhibition [10] 10.8% | red/green cell ratio (normalised) [11] 1.14 | fold change ([16]; stronger effect = lower value, cell number ratio, induced over uninduced) 0.97 and 0.922 | remaining NAD [13] 10 nM | luciferase signal [14] 40 AU | z-score [15] -1.04
1.29: normalised cell number [11, 18]
1.14: normalised cell number [11, 17]
7800 and 7820: cell count ([16]; measured here: total cells with miR-34 induction, stronger effect = lower value)
0.837 and 1.69: fold change ([16]; measured here: relative caspase fold change +Dox/-Dox)
